Test system: Vero E6 infected with SARS-CoV-2
Assay: inhibition of SARS-CoV-2 cytopathic effect; higher = more antiviral protection, active = above 15
Details: 48 h

Measured: inhibition of SARS-CoV-2 cytopathic effect

C#C[C@]1(OC(C)=O)CC[C@H]2[C@@H]3CCC4=C[C@@H](OC(C)=O)CC[C@@H]4[C@H]3CC[C@@]21C [ethynodiol-diacetate]
inactive: 1 nM 1.35% | 8.33 nM 3.73% | 100 nM 2.52% | 833.33 nM -2.62% | 10000 nM -1.63%

N#CCNC(=O)c1ccc(-c2ccnc(Nc3ccc(N4CCOCC4)cc3)n2)cc1
inactive: 1 nM -0.49% | 8.33 nM -0.77% | 100 nM -0.33% | 833.33 nM -4.04% | 10000 nM -6.6%

Cc1ccc(C(=O)Nc2ccc(S(=O)(=O)O)c3cc(S(=O)(=O)O)cc(S(=O)(=O)O)c23)cc1NC(=O)c1cccc(NC(=O)Nc2cccc(C(=O)Nc3cc(C(=O)Nc4ccc(S(=O)(=O)O)c5cc(S(=O)(=O)O)cc(S(=O)(=O)O)c45)ccc3C)c2)c1 [suramin]
inactive: 1 nM 0.16% | 8.33 nM 0.17% | 100 nM 0.66% | 833.33 nM -0.75% | 10000 nM 1.44%

CCOC(=O)c1cnc2c(cnn2CC)c1NN=C(C)C [etazolate]
inactive: 1 nM -0.85% | 8.33 nM 4.04% | 100 nM 0.13% | 833.33 nM 1.35% | 10000 nM -1.47%

CO/N=C(\C(=O)N[C@@H]1C(=O)N2C(C(=O)O)=C(CSC(=O)c3ccco3)CS[C@H]12)c1csc(N)n1
inactive: 1 nM -0.19% | 8.33 nM -0.66% | 100 nM -1.18% | 833.33 nM -0.09% | 10000 nM -0.18%

CN(C)CCN(Cc1ccccc1)c1ccccn1 [tripelennamine]
inactive: 1 nM 1.72% | 8.33 nM 2.84% | 100 nM 0.58% | 833.33 nM -0.69% | 10000 nM -1.94%

CCCNC(C)C(=O)Nc1c(C)csc1C(=O)OC (stereo not given) [articaine]
inactive: 1 nM -0.23% | 8.33 nM 0.85% | 100 nM 0.42% | 833.33 nM 4.27% | 10000 nM -2.09%

CN1CCN(C(=O)C2C(C(=O)O)[C@H]3CC[C@@H]2O3)CC1 (stereo not given in full)
inactive: 1 nM -1.86% | 8.33 nM 0.2% | 100 nM 0.49% | 833.33 nM 0.2% | 10000 nM -0.43%

CN1C(=O)OC(C)(C)C1=O [trimethadione]
inactive: 1 nM -3.89% | 8.33 nM -1.8% | 100 nM -2.46% | 833.33 nM -3.14% | 10000 nM -1.97%

CC(C)(Oc1ccc(Cl)cc1)C(=O)O [clofibric-acid]
inactive: 1 nM 0.55% | 8.33 nM 2.02% | 100 nM 0.3% | 833.33 nM 2.45% | 10000 nM 2.22%

N=C(N)NC(=N)Nc1ccccc1 [1-phenylbiguanide]
inactive: 1 nM -1.07% | 8.33 nM -0.09% | 100 nM 0.97% | 833.33 nM 1.34% | 10000 nM -1.5%

Oc1ncnc2[nH]ncc12 [allopurinol]
inactive: 1 nM -15.3% | 8.33 nM -12.3% | 100 nM -11.2% | 833.33 nM -10.9% | 10000 nM -7.04%

CCCCCCCCCCCCCCCC[n+]1ccn(Cc2ccccc2)c1C
inactive: 1 nM -1.36% | 8.33 nM 0.51% | 100 nM 0.65% | 833.33 nM -4.4% | 10000 nM -20.9%

CC(C)C[C@@H](N)C(=O)N[C@H]1C(=O)N[C@@H](CC(N)=O)C(=O)N[C@H]2C(=O)N[C@H]3C(=O)N[C@H](C(=O)N[C@H](C(=O)O)c4cc(O)cc(O)c4-c4cc3ccc4O)[C@H](O)c3ccc(c(Cl)c3)Oc3cc2cc(c3O[C@@H]2O[C@H](CO)[C@@H](O)[C@H](O)[C@H]2O[C@H]2C[C@](C)(N)[C@H](O)[C@H](C)O2)Oc2ccc(cc2Cl)[C@H]1O [norvancomycin]
inactive: 1 nM -0.51% | 8.33 nM 2.53% | 100 nM 11.9% | 833.33 nM 1.73% | 10000 nM -2.8%

CCOc1cc2ncc(C#N)c(Nc3ccc(OCc4ccccn4)c(Cl)c3)c2cc1NC(=O)/C=C/CN(C)C [neratinib]
inactive: 1 nM 0.12% | 8.33 nM -2.36% | 100 nM -7.88% | 833.33 nM -0.85% | 10000 nM -8.5%

COC(=O)Nc1ccc(-c2nc(N3CCOCC3)c3cnn(C4CCN(C(=O)OC)CC4)c3n2)cc1
inactive: 1 nM 1.39% | 8.33 nM 1.76% | 100 nM 4.01% | 833.33 nM 0.99% | 10000 nM 2.63%
